Results on 14 molecules are retold here after the supplement of paper PMC10105736.

A number with no mark means an inactive call.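 How the source made its calls: active = MAPPIT score above the 99th percentile of random reference set scores in the same batch; inactive = at or below it.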

Test in all cases: MAPPIT interaction score (arbitrary units); higher = stronger binary interaction signal, active = hit call of the paper
The target of one assay is Sid. The settings on record: MAPPIT configuration: N-N; pair source set: Curagen_high_conf.
In the next assay the target is Xbp1. The settings on record: MAPPIT configuration: N-N; pair source set: Curagen_low_conf.
A further assay has as its target Rtnl1. Conditions: MAPPIT configuration: N-N; pair source set: screen_2.
The target in another assay is Six4. The settings on record: MAPPIT configuration: N-N; pair source set: Lit-BS-16.
For another assay, the target named is ScpX. The settings on record: MAPPIT configuration: N-N; pair source set: Curagen_high_conf.
Another assay deals with SelR. The settings on record: MAPPIT configuration: N-N; pair source set: Curagen_high_conf.
A further assay deals with Sirt2. The settings on record: MAPPIT configuration: N-N; pair source set: Finley_Y2H.
The target of another assay is Shmt. Conditions: MAPPIT configuration: N-N; pair source set: Curagen_high_conf.
In a further assay the target is Slh. Conditions: MAPPIT configuration: N-N; pair source set: Finley_Y2H.
Another assay deals with Sce. Conditions: MAPPIT configuration: N-C; pair source set: Lit-BM-16.
A further assay addresses Rpt2. The settings on record: MAPPIT configuration: N-N; pair source set: screen_1.
The next assay has as its target Sfp84E. Conditions: pair source set: RRS.
Another assay addresses alc. Conditions: MAPPIT configuration: N-N; pair source set: Lit-BS-16.
In the next assay the target is robl62A. The settings on record: MAPPIT configuration: N-N; pair source set: RRS.
Substrate in assay [1]: SNCF
The settings on record: MAPPIT configuration: N-N; pair source set: DPIM.

The target in another assay is Sas10. Conditions: MAPPIT configuration: N-N; pair source set: Finley_Y2H.
For the next assay, the target named is grau. Conditions: MAPPIT configuration: N-N; pair source set: Lit-BM-16.
Another assay concerns the target Sarm. Conditions: MAPPIT configuration: N-N; pair source set: Curagen_low_conf.
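Further: HEK293T cells with Epo stimulation, STAT-responsive firefly luciferase reporter, fold induction versus unstimulated cells divided by the larger fold induction of two negative controls lacking either bait or prey.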

B1: Pep (protein)
chain: MVSVKVNGNPQNRLVNNAKVNGNMAFRGNQNRNRNFGGGNNNYGGPMGANRMGGMNMSPWESQNPGGGQFGNNMRQGGGQMNAQAINLANNLLNNLFRNQNPPSLLDLPRGGGGMGNRNQRGGPMVSRGGGAGNRLNNRRGQGGGFQNRGATGSGPKPPPKQGGGGIRKQNAFDRAKKLLAKNANQNKKKEPTPGEKKIESPTKESPYASVPNDMFYCHLCKKHMWDANSFENHIKGRTHLMMREGIEESYRLKANMIRQEAKIAEQLKSIEFDRLKRMGKSKQRQLDYCTMCDLNFHGHISTHRKSEGHLQLKKFLHPKCIECNKEFATRIDYDTHLLSAEHLKKAAENNTKVGERKRQTLPISTEEEETRDLRLPQKRKKKPVKKEGEAADGEAKKEGAGDGEGAEGDEAEGEEAKEGEEAADETKEGDELNESQEEEEVALPVDPEDCILDFNDGDEIPSEVDTRLPKYNWQRAVGPGLISKLECYECSVCSKFFDTEVTAEIHSRTATHHRNFLKFINEKSSDTKIAQKRAAAALEENERKKRKVEEAEAPAAEGAAEETTEGAEGELYDPSEATGDDEDVEMVDDNAEGEGEGEGDEEAEAEVEEDGAGQDNGEEEMEAQEEEGQEGEQEPEPEPAPVQTPAPAEPAPPAKTPAKTPTKAAAPAAVASPAAAATSADASPSPAKKATPARAAAGAKATPQRQRARGRYNRY
In the case of B1, the MAPPIT interaction score in the assay with Sid is -0.865; with Xbp1, -0.182.

B2: rush (protein)
chain: MVDRLVNSEANTRRIASVENCFGSSGVPLAMQGRVLVGEGVLTKMCRKRPKSRQFFLFNDILVYGNIVIGKKKYNKQHIMPLEEVSLESIADNQTYRNGWYIRTTTKSFVVFAATSTEKQEWMAHINKCVEDLLRKSGKKPVENHAAVWVPDTDASVCMHCKKTQFTFIQRRHHCRNCGAVVCAGCSAKKFLLPQQSTKALRVCDACYERLKHVPSSLGSGEDSAAATGAASGNKLNTTAGDSSNDEDSDEETASPGGESHDEPRFYGDNSVLSAVEDSSTITSPSSATTGSLEAPQVTPSVQSSPAAVATTGSHC
B2: the MAPPIT interaction score with Rtnl1 is -0.205.

B3: CG30031 (protein)
chain: MLKFVILLSAVACALGGTVPEGLLPQLDGRIVGGSATTISSFPWQISLQRSGSHSCGGSIYSSNVIVTAAHCLQSVSASVLQIRAGSSYWSSGGVTFSVSSFKNHEGYNANTMVNDIAIIKINGALTFSSTIKAIGLASSNPANGAAASVSGWGTLSYGSSSIPSQLQYVNVNIVSQSQCASSTYGYGSQIRSTMICAAASGKDACQGDSGGPLVSGGVLVGVVSWGYGCAYSNYPGVYADVAALRSWVISNA
B3: the MAPPIT interaction score with Six4 was -0.185.

B4: CG32486 (protein)
chain: MSVESSSSAVQQPPSSSNLPLLGDNQAVATTSSASSASSSSTSSSSSSVGGGNVVGVPLDTQGSGEPPAKKQLLDGGGGGATSSSGSSLLSSAAAASGMHEKLAHRISNALCCAVCLDLPKTAMYQCQMGHLMCAACFTHLLADGRLRDQIATCPNCRVEISKSTASRNLAVEKAASELPSECQFCNKEFPYKSLERHEQHECQERPTKCKYHRIGCQWRGPYHETNEHERNCLHPQKSGYEVMAALEAHDDRIKEEKKMFNTLIDLLSYEKIIFNDLQMKPYRTDEYVHKLFYETARFSAFNQQWVVKARINNSQRDPHQSNERTITYQLILKTKTSTPMSIHFFALKGPFSDMKVSTQIYKHEFTETSTESEYYVLPLPDGVGGSGSSECNRMLANKGINFRLLMFLLNK
B4: the MAPPIT interaction score with ScpX is 4.53 (active).

B5: CG11899 (protein)
chain: MVINFAAGPAKLPEEVLKEVQENLVNCNGSGISVMEMSHRSSNYAKIHDATISDLRELLNVPSNYKILLMQGGGTGQFAAVALNLIGKTGTADYVITGSWSAKAAKEAAQYGTVNAVLPKLAKYTTVPRQETWKLDPNASYVYYCDNETVEGVEFDFVPEVPAGVPLVADMSSNFLSRPFDVSKFGVIYAGAQKNIGPAGTTVIIVRDDLIGKHLKITPSILNFEQMDKNNSLLNTPPTFGIYVMGLVFKWIKRNGGVAGMAKLAAAKSKLIYDTINQSNGFYYCPVDVNVRSRMNVPFRIGSASGDDALEKEFLSKAEAEGMIQLKGHRSVGGIRASLYNAVTLAETQQLANLMLAFYKNNKN
Take B5: the MAPPIT interaction score with SelR was 0.998.

B6: Pgam5 (protein)
chain: MRKLTSFVCGTGAGLAAYYLQRLRDPQTVVQNSWTHSDKPVDPWALWDTNWDCREPRALVRPLRNSQPEEENRYNAELEKAKAKKARHIILVRHGEYLDVGDSDDTHHLTERGRKQAEFTGKRLCELGIKWDKVVASTMVRAQETSDIILKQIDFEKEKVVNCAFLREGAPIPPQPPVGHWKPEASQFLRDGSRIEAGFRRYFHRAYPDQEKESYTLIVGHGNVIRYFVCRALQFPAEGWLRININHASITWLTISPSGNVSIKYLGDSGFMPAELLTNRIPRDVKNVV
Consider B6, for which, in the assay with Sirt2, the MAPPIT interaction score is 0.996.

B7: Pka-R2 (protein)
chain: MSSDSSRRIQVPEELKEVLLQFSISFLVEQPPDVIDYAVEYFTKLQSERPSVSHTDQSTDDQLSVNSQDADAEPPVMASSRRKSVFAEAYDPEADDDDDGATAVFPKTDEQRARLVESVKNVLLFRSLEKEQMNQVLDAMFERKVQPGDFIIRQGDDGDNFYVIESGVYKVYINDKHINTYNHTGLFGELALLYNMPRAATVQAETSGLLWAMDRQTFRRILLKSAFRKRKMYEELLNSVPMLKALQNYERMNLADALVSKSYDNGERIIKQGDAADGMYFIEEGTVSVRMDQDDAEVEISQLGKGQYFGELALVTHRPRAASVYATGGVVKLAFLDVKAFERLLGPCMDIMKRNIDDYESQLVKIFGSKNNITDTR
Consider B7, for which the MAPPIT interaction score with Shmt is 0.452.

B8: rux (protein)
chain: MSAPEEHKETPLEVIHEFINGVDDGTIRRDLGEDCILSFYSRNVRGAKAITGFLRNQLTMRYKHEGFEEAAQIEWGDELLLKARFGRSFDSERRRIYEEKERTGTTLHVRPESDDEEVNEKFSSTLITPPRPSSYNLNSLKYVEACGLLNKRNEHIYGGLDMGESCAVHLTLGYRSTFLPGGQVSGFEICLAVYDRGLTSLKRSTLIPPLCSISFARRASARCNPTTDDEEDTEEDSTPPTARRCVRRTLFTEENTQKEEDADFIPVVEQEQPAPQEQPAPQQAEETGEVVIPVDISTALKTTNFSSCTPRKRQQATNGNEVVRKRATGPRRMRF
On to B8, for which the MAPPIT interaction score with Slh is -0.123.

B9: ord (protein)
chain: MYGETTLNKNHVIKFIKLKINNCLGCDEVEINFSKADNVHIIIYSLVTDMAKDLPAVTPVAQAILLLCSLTYPDSDSLETIPQLKIGKGSVSMSFKVYPVNKEEETEPESESDLDEGPSTSKQALERMVQRAERKAKEASTRNVHSKGIYVNVERRFDMYFALDTVSYYINGGKRQSCPLPEFHAKFFVRPQHSINLLRQLHEKCSGNWLKVIQSDGDGDAFKKFKDPDSPFETFVKLFESNPIKPNDMMGKLAKTCLHVNEAVRLTEREFILEVFNQVRHIFEYITAQEYTVWFLVPCLGDKDQLRSKTLEDFDLTKVRTSIRRAGDTSNIWWDHTDHNIKDILLVAFQLDLATHVNQSVLVISHLETLAEFSTMQYVTAFFMNDFYAKKNTEPKWICHRYLERIIDVALFLGVIVIIEYPSAFTLLQEGRHLIKCFQKENADSSRTSQWEIFEDVVKENESDLEFLKEAVGKVQQNV
As for B9, the MAPPIT interaction score in the assay with Sce is 2.19.

B10: CG12096 (protein)
chain: MEMEDNWWVTKLKALESKPQRLDALTAMNSAIAKEAALPRQIIERLLTTDQLYDCANPAADSHVPKDQAVDVTLELLCHCLDQLAMDTADEQLSSLLRRGLTHSNPALRAQVLASLFKKLLRQLTVGQVLTLPNNELIFLILDELKQPDTQSTSLAINILSIVLPQRISNADVQAKLVQLLKQNEIVRCRAYELAVVLAKKSATLLSDVTFILDAALSELDNDDVLLQASVMELLVPLAEQNHGLSYMERRRVLDIISYRVQRVEEHPLDALLVPSIMKFFGKISVYQPLKIIGGYPHMLACLFMQLQSEDESILPTAMDTLANLATTPQGKILLNMHFSGAMEKSFKKYGSHTKKLSAHIKKRLLNSLDVIYDFKTPPATEIINIGKNWYECFAGGAHANIIMDLINTPFPDLQMAALSFLKTICKYNWGIVALKNTGGAVEFLLSRQKDLHRDIKYMKWQIMEILSASAEFSPTETIRFTAYVNEGPYHVQADLDVATEPQGNA
Regarding B10, the MAPPIT interaction score with Rpt2 is 5.01 (active).

B11: Adi1 (protein)
chain: MVQVWYMDTEETDQRLEHHRNPPAYLELDDLYQKTGVEYFKINADEYQSDNTLTELRAKRGYTYDDEITCSEKCLPDYANKLKAFFTEHLHTDEEIRLILEGSGYFDVRDNEDNWLRIKVVKGDLIIIPAGIYHRFTLDTNNFIRTRRYFVGEPVWAPHNRPADEMDCRKSYIKHQSENFVQFNKV
In the case of B11, the MAPPIT interaction score was 0.249 with Sfp84E (MAPPIT configuration: N-C), 0.123 with Sfp84E (MAPPIT configuration: N-N), 0.0614 in the assay with alc and 2.17 in the assay with robl62A.

B12: SmD2 (protein)
chain: MALVKPKSELTPEELARQEEEEFNTGPLSVLTQSVKNNTQVLINCRNNKKLLGRVKAFDRHCNMVLENVKEMWTELPRTGKGKKKVKPVNKDRFISKMFLRGDSVILVLRNPLATAAGK
Regarding B12, the MAPPIT interaction score in [1] is 0.49.

B13: CG7137 (protein)
chain: MKPFEVPPWEEGADIIEFEPVNPSGNGVAAKKKPKKKKPKKKKAAVPNENLNVNKAAEKFTYRQGRGPLAPPQDSSDDDYEDVEDGIRAMHKVKSGRIEKQRPPTQATKGGKKELKLKPELAQAALEAMEATSSTTPAANSLASKLQSELLGGRFRYINEQLYSTTSRKAEALFRKDSSAFEAYHAGYRQQVEKWPINPLNRIIKTIKKIPKTAIIGDFGCGEGKLAQSVPNKVYSMDLVAARSDIIACNITDTPLQARTLDVAVYCLSLMGTDLNEFFLEANRVLKLHGTVYIAEIQSRFQDVREFVRCLNACGFDLNKKDVAVNYFYFFQFKKMRHVPKNTKMKAFSLKPCLYRKR
As to B13, the MAPPIT interaction score in the assay with Sas10 is 0.356; with grau, 0.26.

B14: mRpL24 (protein)
chain: MRLTQYLASKLKNFSNLPKEYIERSKKQVYWQTPKEINYLPRTVERKRFRYTTNRSWTGQFRQQNMPGTVRRKVLVEPIEDWSFFRGDRIEVLVGKDKGKQGIVTQVIPERNWVIVEGLNWHYRKVGGEKEFPGIIIKSEAPLHVTKDIRLVDPSDLQGTDFEWRFTEEGEKVRVSLRSGRIIPIPETNNQTHDYKTPNAYIEREKDTPGAVVGEITFQPKLSTFEMDIMEEMGIKEERTPVKSYWY
As to B14, in the assay with Sarm, the MAPPIT interaction score was 0.785.
